Results: PubChem BioAssay AID2654 (Johns Hopkins Ion Channel Center, 2010)
Measured potencies and affinities stand elsewhere. Activity calls are given as the source filed them.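 Rule for the calls: active = increase of the KCNQ2 potassium channel current at -35 mV by at least one tested dose; inactive = no tested dose increases that current.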

What follows are molecules tested against Potassium voltage-gated channel subfamily KQT member 2 (Rattus norvegicus) (UniProt O88943) (assay: potentiation of rat KCNQ2 current – cell-based, retigabine-insensitive compounds, dose response (AID 2654)). Details: KCNQ2-CHO cells, automated patch clamp current potentiation; at 30 µM (top of the series).
Potassium voltage-gated channel subfamily KQT member 2 (Rattus norvegicus), sequence (O88943 whole entry, looked up): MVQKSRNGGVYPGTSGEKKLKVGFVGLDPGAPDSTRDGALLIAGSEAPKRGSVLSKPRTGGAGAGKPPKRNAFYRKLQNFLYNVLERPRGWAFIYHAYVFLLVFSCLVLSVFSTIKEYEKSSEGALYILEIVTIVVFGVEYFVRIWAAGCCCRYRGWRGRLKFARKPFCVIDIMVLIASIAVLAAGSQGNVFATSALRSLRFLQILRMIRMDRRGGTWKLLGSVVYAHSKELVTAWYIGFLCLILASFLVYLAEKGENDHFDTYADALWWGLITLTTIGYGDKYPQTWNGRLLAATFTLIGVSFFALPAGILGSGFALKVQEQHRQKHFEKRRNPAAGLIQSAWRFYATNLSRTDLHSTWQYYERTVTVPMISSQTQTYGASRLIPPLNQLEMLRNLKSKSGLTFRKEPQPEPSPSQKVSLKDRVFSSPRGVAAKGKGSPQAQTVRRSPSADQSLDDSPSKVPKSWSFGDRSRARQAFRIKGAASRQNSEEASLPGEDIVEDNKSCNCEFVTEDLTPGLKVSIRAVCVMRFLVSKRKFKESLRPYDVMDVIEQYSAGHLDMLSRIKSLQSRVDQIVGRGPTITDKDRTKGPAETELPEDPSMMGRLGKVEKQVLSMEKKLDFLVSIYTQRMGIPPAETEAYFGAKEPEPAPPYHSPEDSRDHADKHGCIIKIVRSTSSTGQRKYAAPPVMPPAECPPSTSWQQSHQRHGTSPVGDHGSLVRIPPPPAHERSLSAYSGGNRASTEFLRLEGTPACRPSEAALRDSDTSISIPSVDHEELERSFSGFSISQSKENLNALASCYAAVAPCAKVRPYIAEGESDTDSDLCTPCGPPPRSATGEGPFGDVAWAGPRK

| SMILES | outcome | potentiation |
| --- | --- | --- |
| S=C(Nc1cccnc1)NC1CCCCCCC1 | inactive |  |
| O=C(Nc1cccnc1)Nc1ccc(F)cc1F | inactive |  |
| Fc1ccc(NC(=S)Nc2cccnc2)c(Cl)c1 | inactive |  |
| S=C(Nc1cccnc1)NC1CCCC1 | inactive |  |
| COc1ccc(C)cc1NC(=O)Nc1cccnc1 | inactive |  |
| O=C(Nc1cccc(F)c1)Nc1nccs1 | inactive |  |
| COc1cccc(NC(=O)Nc2cccnc2)c1 | inactive |  |
| O=C(Nc1cccnc1)Nc1ccc(Cl)c(Cl)c1 | inactive |  |
| O=C(Nc1cccc(Cl)c1)N(CC1CC1)c1cccnc1 | inactive |  |
| CCOc1ccccc1NC(=O)Nc1cccnc1 | inactive |  |
| Cc1cc(NC(=O)NCc2ccc(Cl)cc2Cl)cnc1Cl | inactive |  |
| Fc1ccc(NC(=S)Nc2cccnc2)c(F)c1F | inactive |  |
| Cc1cc(NC(=O)Nc2cccc(F)c2)cnc1Cl | inactive |  |
| S=C(NCC1CCCCC1)Nc1cccnc1 | inactive |  |
| O=C(Nc1cccnc1)Nc1ccc2c(c1)CCC2 |  | 103 |
| Fc1ccc(NC(=S)Nc2cccnc2)cc1 | inactive |  |
| Cc1ccc(NC(=S)Nc2cccnc2)cc1 | inactive |  |
| COc1ccccc1NC(=O)Nc1cccnc1 | inactive |  |
| S=C(NCc1ccc(Cl)cc1Cl)Nc1cccnc1 | inactive |  |
| O=C(Nc1cccnc1)Nc1ccc2c(c1)OCCO2 | inactive |  |
| Cc1ccnc(NC(=O)NCc2ccc(Cl)cc2Cl)c1 | inactive |  |
| O=C(Nc1cccnc1)N1CCOCC1 | inactive |  |
| COc1cc(NC(=S)Nc2cccnc2)cc(OC)c1 | inactive |  |
| Cc1ccc(CNC(=S)Nc2cccnc2)cc1 | inactive |  |
| O=C(NCc1ccc(Cl)cc1Cl)Nc1ccc(Br)nc1 | inactive |  |
| Cc1ccnc(NC(=O)Nc2cccc(F)c2)c1 | inactive |  |
| O=C(Nc1cccnc1)N(CC1CC1)c1ccccc1 | inactive |  |
| S=C(NCc1ccccc1)Nc1cccnc1 | inactive |  |
